Source: PubChem (National Center for Advancing Translational Sciences (NCATS))
Many of the other results were omitted from the sample, so hits are more common in it than they were.
IMPase cell inh – qHTS Assay for Identifying the Cell-Membrane Permeable IMPase Inhibitors | Inositol monophosphatase 1 (Rattus norvegicus), P97697 | CHO-M1 cells, IP1 accumulation, HTRF TR-FRET ratio | inhibition (IP1 accumulation), % at 46.1 µM | 120,000 tested, under 10 active; active = well fitted curve in the direction sought with a large enough effect in the signal ratio, not every such curve was filed as active; inconclusive = small, poorly fitted or top-dose-only effect, or a change in a side signal; inactive = no such curve, though single readings can be large or run the other way; the % refers to the signal ratio;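 also: cells stimulated with carbachol in lithium chloride buffer; higher means more IMPase inhibition seen as more IP1 and lower FRET ratio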
Target sequence (P97697 whole entry, looked up): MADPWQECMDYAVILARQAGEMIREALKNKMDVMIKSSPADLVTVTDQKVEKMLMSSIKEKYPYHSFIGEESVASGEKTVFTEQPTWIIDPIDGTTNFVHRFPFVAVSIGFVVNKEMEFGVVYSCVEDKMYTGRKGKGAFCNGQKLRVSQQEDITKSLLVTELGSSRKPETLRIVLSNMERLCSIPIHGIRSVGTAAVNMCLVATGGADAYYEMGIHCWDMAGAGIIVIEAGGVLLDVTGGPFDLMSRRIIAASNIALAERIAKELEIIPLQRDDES
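In this qHTS, compounds (final up to 46 uM) act on CHO-M1 cells that are then activated through the M1 receptor with carbachol, in pH 7.4 buffer containing 50 mM LiCl, for 30 min. IP1 accumulation is quantified by the IP-One immunoassay.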
LMNA splice mod – qHTS Assay for Modulators of Lamin A Splicing; HeLa LMNA splicing GFP/RFP minigene ratio, 48 h; Potency, µM (series often up to 46.1 µM), most hits filed as inhibitors; 0.01% of 200,000 active; active = well fitted inhibition curve with a large enough effect in the signal ratio, with a control signal flat, not every such curve was filed as active; inconclusive = small, poorly fitted or top-dose-only effect, or effect the other way, or a change in a side signal; the % refers to the signal ratio
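S3 HeLa stable clones carrying a lamin A-EGFP splicing minigene plus DsRed2 were seeded at 600 cells/well in Opti-MEM with 2% FBS, pin-dosed and incubated 48 h at 37°C. Acumen cytometry (488 nm) gave the GFP/RFP total-intensity ratio.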
PNC inhibitor – High Content Assay for Compounds that inhibit the Assembly of the Perinucleolar Compartment. PC3M PTB-GFP, PNC prevalence imaging, 16 h; active compounds read low. activity change (PNC), negative = inhibition, % at 10 µM. 3.1% of 140,000 active. AID 2417, 2010;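 active = readout at or below -70, meaning at least 70% loss of cells showing the perinucleolar compartment, a nuclear body marking cancer cells; inconclusive = readout between -30 and a set limit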
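Read-out is percentage of cells bearing a perinucleolar compartment, from automated 20x imaging of fixed, Hoechst-stained PC3M PTB-GFP cells. Cells were seeded 4 h, then exposed 16 h to compound (23 nl of library stock) in duplicate plates.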
Numbers stand for hits; - = inactive; ? = inconclusive; . = no result shown.

SMILES	IMPase cell inh	LMNA splice mod	PNC inhibitor
O=S(=O)(Nc1cnc2ccccc2c1)N1CCCCCC1	?	?	-
CC(=O)c1cccc(NC(=O)C(OC(=O)c2cccc(S(=O)(=O)N(C)c3ccccc3)c2)c2ccccc2)c1 (stereo not given)	.	-	-
CCCNC(=O)c1cnn2c(C(F)F)cc(-c3ccccc3)nc12	-	.	.
O=C(COc1ncnc2scc(-c3ccc(F)cc3)c12)NCc1ccco1	-	-	-
CCN(C(=O)CSc1nnc(-c2cccs2)o1)C1CCS(=O)(=O)C1 (stereo not given)	.	-	.
CN1C(=O)CC(C(=O)O)SC1=Nc1cc(Cl)c(O)c(Cl)c1 (stereo not given)	-	-	-
CC(C)(C)OC(=O)N[C@H](Cc1ccccc1)C(=O)N1CCC(C(=O)O)CC1	-	-	-83
CCOCN(C(=O)Cn1c(CC(C)C)nc2ccccc21)c1c(C)cccc1CC	-	.	.
CSc1nc(N(C)NC(=O)c2ccc(F)cc2)c2ccccc2n1	-	?	-83
Clc1ccc(OCCCNCc2ccccc2)c(Br)c1	-	?	-89
Cc1ccc(CNC(=O)C(=O)NCC(c2cccs2)S(=O)(=O)c2ccc(C)cc2)cc1 (stereo not given)	.	-	.
O=C(Cn1cnc2c(nnn2Cc2ccccc2)c1=O)N1CCN(c2ccccc2)CC1	-	-	?
O=C(Nc1ccc(S(=O)(=O)NC2CCCCC2)cc1)c1ccc(Br)o1	-	?	?
CC(=O)c1cc(Cc2csc(C(C)=O)c2)cs1	-	?	-100
COC(=O)CCCC[C@@H]1SC[C@@H](NC(=O)OC)[C@@H]1NC(=O)OC	-	-	-
CC(C)Sc1nc2sc(-c3ccccc3)cc2c(=O)n1N	-	-	-106
CC1CCc2nn(CC(=O)Nc3cccc(C(F)(F)F)c3)c(=O)cc2C1 (stereo not given)	.	-	.
Cc1ccc(C(=O)c2c[nH]cc2-c2ccccc2)cc1	?	-	-
COCCN(C(=O)Nc1ccccc1)c1ccccc1C	-	-	-100
C/C=C/c1ccc(OCCOc2cc(C=O)ccc2OC)c(OC)c1	.	?	-113.4
CCC(NC(=O)C1CCC1)c1ccccc1 (stereo not given)	-	-	-100
O=c1n(-c2ccc(Br)cc2)cnn1-c1ncccc1[N+](=O)[O-]	.	-	.
O=c1c(-c2ccnn2-c2cccc(Cl)c2)cnc2n1CCS2	-	-	-80.5
CCN(c1cccc(C)c1)S(=O)(=O)c1ccc2[nH]c(=O)c(=O)[nH]c2c1	-	-	-103
COc1ccc(Cn2ccc3nc(C)c(C(=O)Nc4cc(OC)c(OC)c(OC)c4)cc3c2=O)cc1	.	-	.
SMILES	IMPase cell inh	LMNA splice mod	PNC inhibitor
COc1ccc(-c2nc(CSCC(=O)NCc3ccc4c(c3)OCO4)c(C)o2)cc1	-	-	-
COc1cccc(-n2cc(C(=O)OCc3ccc(Cl)cc3)c3ccccc3c2=O)c1	.	-	.
CC(=O)Nc1sc2c(c1C(c1ccc(F)cc1)N1CCOCC1)CCCC2 (stereo not given)	-	?	-
CCOc1ccc2c(c1)OC(c1ccc(OC)cc1)(C(F)(F)F)NC2=O (stereo not given)	-	?	-92
Cc1ccc(CCNC(=O)C2CCCN(S(=O)(=O)c3cccc4nsnc34)C2)cc1 (stereo not given)	-	-	?
Cc1ccc(S(=O)(=O)C(CNC(=O)C(=O)NCCc2ccc(Cl)cc2)c2cccs2)cc1 (stereo not given)	.	-	.
Oc1ccc(Cl)cc1C=Nc1ccccc1Br	.	-	-
CCN(CC)S(=O)(=O)c1cccc(-c2nnc(SCc3nnc(-c4cccs4)o3)n2N)c1	?	-	?
Cc1ccc(S(=O)(=O)N2CCCC(C(=O)Nc3cccnc3)C2)cc1 (stereo not given)	-	-	-
CC(C)(C)n1nnnc1C(c1ccncc1)N1CCN(C2CCCCC2)CC1 (stereo not given)	-	-	-
Cc1ccc(Cl)cc1N1CCN(CCCNC(=O)c2nnc(Cc3cccc(Cl)c3)o2)CC1	-	.	.
CCNC(=S)Nc1ccc(OCC)cc1	.	-	-86
COc1ccc(CC(=O)NCc2nnc(SCc3ccc([N+](=O)[O-])cc3)n2C)cc1	.	-	.
NC[C@@H]1O[C@H](O[C@H]2[C@H](O)[C@H](O[C@@H]3O[C@H](CO)[C@@H](O)[C@H](N)[C@@H]3O)[C@@H](N)C[C@H]2N)[C@@H](O)[C@H](O)[C@@H]1O	-	-	.
O=C(CN1C(=O)C2(SCC(=O)N2c2cccc(F)c2)c2ccccc21)NCc1ccccc1Cl (stereo not given)	.	-	.
O=C1NC(c2ccccc2)=NC1(NS(=O)(=O)c1ccccc1)C(F)(F)F (stereo not given)	-	-	-
